Screening data as filed in PubChem.
Sampled rows, rich in hits. Any-hit rate of the full collection: about 1.5%.
Mtb hypoxia rep: reduces hypoxia-regulated biosensor signal in M. tuberculosis; M. tuberculosis hypoxia-regulated fluorescent reporter, fluorescence; fluorescence inhibition, % (no concentration beside the values); 300,000 compounds, 0.1% hits; AID 1159583; in the data active = fluorescence inhibition mostly above about 23%, no sharp cut-off; inactive = mostly below about 17%
PrPC surface inh: reduces human prion protein on the cell surface | P04156 | cell surface PrPC, TR-FRET read-out | inhibition, % at 13.8 µM | 370,000 compounds, 0.43% hits; in the data active = inhibition above about 24%; note: 0% = median of the test wells and 100% = reference compound wells
MazEF act: activators of E. coli MazEF toxin-antitoxin RNase. 350,000 compounds, 0.32% hits. AID 504720. P0AE70. activation, % at 20 µM. FAM/BHQ RNA-DNA oligo cleavage fluorescence, 5 h; in the data active = activation above about 50%
DUSP3 inh: DUSP3 (human) phosphatase inhibition. recombinant VHR phosphatase, pNPP absorbance. inhibition, % at 13.3 µM. 290,000 compounds, 0.52% hits. AID 1654; in the data active = inhibition above about 50%
PrP 5UTR inh: inhibition of PrP 5' UTR reporter expression | inhibition, % (no concentration beside the values) | cell-based PrP 5' UTR mRNA reporter, plate reader | AID 488862 | 340,000 compounds, 0.35% hits; in the data active = inhibition above about 52%; note: 0 = median of the neutral control wells
SARS 3CLpro inh: SARS-CoV 3CLpro protease inhibition; inhibition, % at 6 µM; recombinant SARS-CoV 3CLpro, quenched FRET peptide cleavage; 290,000 compounds, 0.14% hits; in the data active = inhibition above about 12%
PrPC TRFRET cf: cell surface PrPC inhibition, TR-FRET confirmation | inhibition, % at 13.8 µM | cell surface PrPC level | 1,500 compounds, 65% hits | shares compounds with PrPC surface inh | AID 743200; in the data active = inhibition above about 25%
LD9 tox: kills or reduces viability of LD9 cells in PrPc counter-screen; shares compounds with PrPC surface inh; LD9 cells cytotoxicity, luminescence viability; inhibition, % at 13.8 µM; 1,500 compounds, 29% hits; AID 743201; in the data active = inhibition above about 9.5%
* marks the source's active call; other numbers are inactive results; i = inactive; . = no result given.

SMILES	Mtb hypoxia rep	PrPC surface inh	MazEF act	DUSP3 inh	PrP 5UTR inh	SARS 3CLpro inh	PrPC TRFRET cf	LD9 tox
COc1cc(C2Nc3ccccc3C(=O)N2c2ccccc2)c(Br)cc1OCC(=O)O (stereo unspecified)	3	26*	-1	-20	-12	3	18	-3
Cc1ncc(CO)c(C=NNC(=O)c2cc3c(s2)CCCC3)c1O	4	.	.	.	.	.	.	.
Cc1ccc(S(=O)(=O)NCc2ccc3c(c2)cc(C)n3C)cc1	-2	37*	-1	2	-47	2	6	-4
O=C(CNC(=O)c1ccccc1Br)NN=Cc1cc([N+](=O)[O-])cc(Br)c1O	-1	.	.	.	.	.	.	.
Cc1ccc(C(=O)Nc2cc(S(=O)(=O)N3CCOCC3)ccc2N2CCCC2)cc1	.	46*	-5	.	-28	.	50*	-8
CC(=O)c1nnn(-c2nc(N)nc(N(c3ccccc3)c3ccccc3)n2)c1C	4	25*	2	16	-14	-1	91*	-7
Cc1cccc(Nc2nc(NCc3ccco3)c3ccccc3n2)c1	-22	30*	14	-6	-41	2	31*	29*
C=C1[C@@H](C)C2[C@H](Cc3ccccc3)NC(=O)[C@]23[C@H](OC(C)=O)/C=C/[C@@](C)(O)C(=O)[C@@H](C)C/C=C/[C@H]3[C@@H]1O (stereo partly specified)	.	43*	.	.	.	.	38*	2
CCOC(=S)NC(=O)c1sc2ccccc2c1Cl	10	45*	-4	1	.	-2	34*	-6
Cc1cc2cc(C(c3nnnn3Cc3ccccc3)N3CCc4ccccc43)c(=O)[nH]c2cc1C (stereo unspecified)	1	-1	-7	-10	-18	5	.	.
COc1cc(NC2CCCCC2O)c2nc(-c3ccc(Cl)cc3)ccc2c1 (stereo unspecified)	9	39*	-11	32	-68	0	6	-2
O=C(CON=Cc1ccc(OC(F)F)cc1)NC1CCCC1	11	.	.	.	.	.	.	.
CCCC(=O)N1CCN(c2ccc(NC(=O)c3ccc([N+](=O)[O-])o3)cc2)CC1	.	33*	2	23	-31	2	8	78*
CC(=O)c1sc(NC(=O)c2c(F)cccc2F)nc1-c1ccccc1	-4	25*	1	7	-35	3	21	-8
COc1cc(OC)c(OC)cc1C=NN(C)c1ccccc1	8	.	.	.	.	.	.	.
CC(=N/N=C1/NC(=O)C(CC(=O)Nc2ccc(C)c(Cl)c2)S1)C(C)C (stereo unspecified)	-4	.	.	.	.	.	.	.
COc1ccc(-c2noc(CCC(=O)NCCc3ccccc3)n2)cc1	10	-2	3	.	.	1	.	.
c1ccc(Nc2nc(NCc3ccco3)c3ccccc3n2)cc1	-22	28*	44	29	-14	-4	35*	15*
CC1(C)Cc2ccccc2C(C(=NO)C(N)=O)=N1	-7	.	.	.	.	.	.	.
Cc1ccccc1C=NNC(=O)Cn1nnc(N)n1	-2	.	.	.	.	.	.	.
O=C(O)COCC(=O)N1CCN(c2cc(C(F)(F)F)nc3ccccc23)CC1	-1	4	8	-1	-34	-1	.	.
CCOC(=O)C1Oc2ccccc2C(c2ccc(C)cc2)=C1C(=O)OC (stereo unspecified)	5	6	38	.	-13	.	.	.
CC1(C)C2CC=C(C=NNC(=O)c3ccc(O)cc3)C1C2 (stereo unspecified)	12	.	.	.	.	.	.	.
O=C(NC1CCCCC1)N(Cc1nc2ccccc2c(=O)[nH]1)C1CCCCC1	.	4	-1	8	-1	-5	.	.
O=C(O)COc1c(Cl)cc(C=C2NC(=O)NC2=O)cc1Br	1	.	.	.	.	.	.	.
SMILES	Mtb hypoxia rep	PrPC surface inh	MazEF act	DUSP3 inh	PrP 5UTR inh	SARS 3CLpro inh	PrPC TRFRET cf	LD9 tox
Cc1cc(Br)c2nc3c(c(C(=O)O)c2c1)CCCCC3	1	117*	1	22	-4	2	132*	-4
CC1CC(C)C(=O)C(C(CC2CC(=O)NC(=O)C2)OC(=O)CC(=O)c2ccccc2)C1 (stereo unspecified)	7	85*	0	.	28	.	95*	31*
O=C1/C(=N\S(=O)(=O)c2cccs2)C([n+]2ccc(CCCc3ccccc3)cc2)=C([O-])c2ccccc21	12	-15	8	27	.	-1	.	.
O=C(NN=Cc1ccc(F)cc1)c1ccccc1	12	.	.	.	.	.	.	.
COc1cccc(N2CC(O)=C(c3nc4ccccc4s3)C2=N)c1	-6	92*	0	8	-43	5	88*	8
O=C(NC(Nc1nc2ccc([N+](=O)[O-])cc2s1)(C(F)(F)F)C(F)(F)F)c1cccnc1	.	42*	-2	12	5	0	52*	59*
O=C(Nc1ccc2c(c1)OCO2)c1cc(C2CCCN(C(=O)CCCc3ccccc3)C2)on1 (stereo unspecified)	.	23	.	.	.	.	.	.
Cc1cc(-c2ccc(C=Nn3cnnc3)o2)ccc1Cl	5	.	.	.	.	.	.	.
CCOC(=O)c1sc(NC(=S)NC(=O)C2CCCC2)cc1C	8	26*	6	18	-3	2	56*	-6
C=C1C(C)C2C(Cc3ccccc3)NC(=O)C23C(OC(C)=O)C=CC(C)(O)CC(C)CC=CC3C1O (stereo unspecified)	.	40*	5	.	2	.	32*	0
O=C(NN=Cc1ccc(O)cc1O)c1ccc(CN2C(=O)c3cccc4cccc2c34)cc1	7	.	.	.	.	.	.	.
Oc1ccccc1Nc1nc(NCc2ccco2)c2ccccc2n1	.	-2	9	8	-17	-1	.	.
COc1cccc(C=Nn2cnnc2)c1OCc1ccccc1	-11	.	.	.	.	.	.	.
Cc1cccc(C)c1NS(=O)(=O)c1ccc(-c2cnc(C3CC3)o2)cc1	13	25*	2	-2	30	3	14	29*
O=C(NC(=S)NCCO)c1sc2ccccc2c1Cl	11	78*	-11	-3	-51	-3	80*	-4
Fc1cccc(CCN2CCNCC2Cc2cccc3ccccc23)c1 (stereo unspecified)	19	.	.	.	.	.	.	.
NC(=S)N/N=C1\CC(n2nnn(-c3cccc(Cl)c3)c2=S)C2COC1O2 (stereo unspecified)	.	28*	4	18	-26	-3	42*	-4
O=C(NN=Cc1ccco1)c1ccc(NC(=O)C2CC2)cc1	8	.	.	.	.	.	.	.
CC1CN(C(C)CO)C(=O)c2cc(NC(=O)Cc3cn(C)c4ccccc34)ccc2OC1CN(C)C(=O)Nc1ccc2c(c1)OCO2 (stereo unspecified)	-9	.	.	.	.	.	.	.
CCOc1ccc(NC(=O)Nc2cccn(Cc3ccccc3)c2=O)cc1	0	30*	9	7	-26	0	15	-7
CC(CC(=O)Nc1cc(Cl)ccc1Cl)=NNC(=O)c1ccco1	13	.	.	.	.	.	.	.
c1ccc2[nH]c(CSc3nnc(-c4ccncc4)o3)nc2c1	.	-4	4	4	-14	4	.	.
